About 83,000 compounds went through this panel and 20% of them were active in at least one assay; those are over-represented in the sample as a whole.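 Growth was measured after 48 h exposure to one concentration of compound in 96-well plates. Values under 10 count as active.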 Activity calls are given as the source filed them.
Legend:
Assay in all cases: NCI-60 one-dose screen, 48 h (100 = growth as untreated, 0 = no growth, -100 = all killed)
Conditions in all cases: 10 µM unless noted
[1] = tested on: NCI-H23 lung
[2] = tested on: NCI-H226 lung
[3] = tested on: NCI-H322M lung
[4] = tested on: HOP-62 NSCLC
[5] = tested on: NCI-H460 lung
[6] = tested on: HOP-92 NSCLC
[7] = tested on: NCI-H522 lung
[8] = tested on: A549/ATCC NSCLC
[9] = tested on: 786-0 renal
[10] = tested on: COLO 205 colon

Structure (SMILES)	growth [1]	growth [2]	growth [3]	growth [4]	growth [5]	growth [6]	growth [7]	growth [8]	growth [9]	growth [10]
COc1ccc(OC)c(/C=C/C(=O)N/N=C/c2ccccc2)c1	65.1% (inactive)	86.6% (inactive)	79.6% (inactive)	67.3% (inactive)	13.5% (inactive)	76.6% (inactive)	-15.3% (active)	48.4% (inactive)	54.3% (inactive)	42.8% (inactive)
Cc1ccc(-c2nn(C)c(=O)c3noc(-c4ccc(C)cc4)c23)cc1	43.1% (inactive)	58% (inactive)	56.4% (inactive)	28.1% (inactive)	22.7% (inactive)	14.2% (inactive)	9.02% (active)	46.2% (inactive)	29% (inactive)	12.5% (inactive)
CCc1ccccc1-n1c(N)c(C#N)c(-c2ccc(Cl)cc2)c(C#N)c1=O	107% (inactive)	110% (inactive)	140% (inactive)	101% (inactive)	111% (inactive)	80% (inactive)	94.2% (inactive)	117% (inactive)	112% (inactive)	126% (inactive)
NCCCNc1nc2ccc(Cl)cc2c2c(=O)c3cc(F)ccc3sc12	82.9% (inactive)	91.9% (inactive)	74.9% (inactive)	81.9% (inactive)	-68.8% (active)	30.3% (inactive)	62.4% (inactive)	58.2% (inactive)	72.7% (inactive)	31.9% (inactive)
COC1=C(C)C(=O)c2c(c(CCCl)c3n2CCC3OC(C)=O)C1=O (stereo not given)	-12% (active)	-14.9% (active)	-14.8% (active)	-22.4% (active)	-14.3% (active)	56.4% (inactive)	-56.9% (active)	1.27% (active)	-32.4% (active)	-60% (active)
CCOc1c(B(O)O)cccc1-c1nc2ccc3[nH]ncc3c2c2c1CCCC2	60.1% (inactive)	54.3% (inactive)	109% (inactive)	48.3% (inactive)	42.1% (inactive)	33.5% (inactive)	55.2% (inactive)	64.5% (inactive)	47.7% (inactive)	48.6% (inactive)
COc1ccc2nc(NC(=O)c3cccnc3Nc3ccc(S(N)(=O)=O)cc3)sc2c1	105% (inactive)	95.5% (inactive)	89.8% (inactive)	109% (inactive)	98.9% (inactive)	84.9% (inactive)	95.5% (inactive)	93.5% (inactive)	78.3% (inactive)	159% (inactive)
COc1ccc(OC)c(/C=C/c2nnc(Nc3ccccc3)o2)c1	97.3% (inactive)	89.7% (inactive)	99.6% (inactive)	106% (inactive)	97.2% (inactive)	62.5% (inactive)	82.3% (inactive)	96.5% (inactive)	87.4% (inactive)	129% (inactive)
COc1ccc(-c2cc(-c3ccc(Cl)cc3)c(C#N)c(=O)n2CCCCCC(=O)Nc2ccccc2N)cc1	63.1% (inactive)	72.9% (inactive)	61.4% (inactive)	41.8% (inactive)	26.7% (inactive)	13% (inactive)	33.7% (inactive)	35.7% (inactive)	41.5% (inactive)	10.1% (inactive)
[O-][n+]1c2ccccc2[n+]([O-])c2c3ccccc3[nH]c21	71.5% (inactive)	-0.987% (active)	66.9% (inactive)	26.2% (inactive)	5.29% (active)	66.5% (inactive)	57.5% (inactive)	30.6% (inactive)	71% (inactive)	69.8% (inactive)
O=C(/C=C/c1cccc2ccccc12)c1ccc(NC(=O)c2ccccc2CN2C(=O)c3ccccc3C2=O)cc1	67.3% (inactive)	93.4% (inactive)	79.7% (inactive)	94.2% (inactive)	79.9% (inactive)	80.2% (inactive)	68.4% (inactive)	78.6% (inactive)	97% (inactive)	101% (inactive)
CC(=O)CC(c1cccs1)c1c(-c2ccccc2)[nH]c2ccccc12 (stereo not given)	66% (inactive)	84.3% (inactive)	91.4% (inactive)	89.5% (inactive)	98.4% (inactive)	72.6% (inactive)	80.6% (inactive)	91.3% (inactive)	98.9% (inactive)	107% (inactive)
COc1cccc(-c2nc(-c3ccc(NC(=O)c4ccccc4)cc3)[nH]c2-c2ccnc(Br)c2)c1	27.9% (inactive)	47% (inactive)	41.2% (inactive)	4.28% (active)	19.1% (inactive)	50.2% (inactive)	16.2% (inactive)	39.3% (inactive)	-10.4% (active)	16.7% (inactive)

— PubChem BioAssay (NCI)
